This is a sample that favours compounds with a hit; in the whole collection about 27% have one here.
sEH activator: soluble epoxide hydrolase activators, primary screen, biochemical, human sEH. activation, % at 2 µM. 0.04% of 91,000 active. purified human sEH enzymatic activity, activator screen. AID 717, 2007. Bifunctional epoxide hydrolase 2 (Homo sapiens), P34913; in the data active = activation above about 37%
Target sequence (P34913 whole entry, looked up): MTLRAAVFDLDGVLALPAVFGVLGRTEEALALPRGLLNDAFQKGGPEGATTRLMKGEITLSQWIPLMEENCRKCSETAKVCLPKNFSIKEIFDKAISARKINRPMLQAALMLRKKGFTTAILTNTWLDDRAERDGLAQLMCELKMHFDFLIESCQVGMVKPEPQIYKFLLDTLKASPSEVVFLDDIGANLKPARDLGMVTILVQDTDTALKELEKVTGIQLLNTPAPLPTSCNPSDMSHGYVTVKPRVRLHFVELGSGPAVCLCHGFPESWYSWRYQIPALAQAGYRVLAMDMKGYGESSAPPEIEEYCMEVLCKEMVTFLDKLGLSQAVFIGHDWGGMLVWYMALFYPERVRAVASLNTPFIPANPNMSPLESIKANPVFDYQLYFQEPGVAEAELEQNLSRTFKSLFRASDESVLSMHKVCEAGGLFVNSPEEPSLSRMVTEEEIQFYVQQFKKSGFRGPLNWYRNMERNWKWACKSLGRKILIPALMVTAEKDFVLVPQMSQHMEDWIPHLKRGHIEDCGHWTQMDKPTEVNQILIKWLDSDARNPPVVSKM
CYP2C9 inhib: blockers of cytochrome P450 2C9 activity – biochemical, luminescence, ADME assay, primary screen; inhibition, % at 5 µM; P11712; AID 777, 2007; CYP2C9 Supersomes, luciferin-H conversion; 20% of 96,000 active;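 active = blocking of liver enzyme CYP2C9 beyond about 50% at 5 µM, limit read from the data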
CYP2C9 activ: human CYP2C9 activators, primary screen, biochemical, luminescence; Cytochrome P450 2C9 (Homo sapiens), P11712; recombinant CYP2C9, luciferin-H conversion; stronger effect = higher value; factor 1 = untreated enzyme, 0 = blocked; activation factor at 5 µM; 1.4% of 96,000 active; AID 1024, 2008;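 active = activation factor of 2 or more for CYP2C9 at a 5 µM dose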
CYP2C19 inh: blockers of cytochrome P450 2C19 activity – biochemical, luminescence, ADME assay, primary screen. P33261. CYP2C19 Supersomes, luciferin-H EGE luminescence, 30 min. inhibition, % at 5 µM. 21% of 96,000 active. AID 778, 2007;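 active = CYP2C19 inhibition above a set limit at 5 µM in the primary screen, cut at about 50% in these data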
CYP2C19 act: human CYP2C19 activators, primary screen, biochemical, luminescence; recombinant CYP2C19, luciferin-H EGE luminescence; stronger effect = higher value; 0 = fully inhibited enzyme, 1 = untreated enzyme; activation factor at 5 µM; 96,000 tested, under 10 active; AID 1025, 2008;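 active = activation factor of at least 2 at 5 µM in the primary screen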
sEH inh: soluble epoxide hydrolase inhibitors, primary screen, biochemical, human sEH | recombinant human sEH enzymatic activity assay | Bifunctional epoxide hydrolase 2 (Homo sapiens), P34913 | 0.34% of 91,000 active | inhibition, % at 2 µM; in the data active = inhibition above about 80%
Each line names hits and unclear results; the compound was inactive in the other large screens.

COc1ccc(C(=O)c2c[nH]c(C(=O)NCc3cccs3)c2)cc1	none
Cc1ccc(NC2OC(C(O)CO)C(O)C2O)cc1[N+](=O)[O-] (centres undefined)	none
C/C(=N/NC(N)=S)c1ccccc1[N+](=O)[O-]	none
COc1cc(OC)c(NC(=O)Cn2cccc2)cc1Cl	none
CCOc1cccc(CNn2cnnc2)c1OCc1ccccc1	CYP2C19 inh 56.8
COc1ccc(Sc2cnn(-c3ccccc3)c(=O)c2Cl)cc1	CYP2C9 inhib 85.2
CC(C)NC1CS(=O)(=O)CC1O (centres undefined)	none
CCOc1ccc2nc3c(cc2c1)CN(CCOC)C(=NCCOC)S3	none
C=CCn1c(CCNC(=O)c2ccc(Cl)c(Cl)c2)nnc1SCCOc1ccc(OC)cc1	CYP2C9 inhib 60
O=C(NCc1ccco1)c1nn2c(C(F)(F)F)cc(-c3cccs3)nc2c1Br	CYP2C9 inhib 73
CN(CCO)c1nc(N)c2c(N)nc3c(c2c1C#N)CC(=O)N3C1CCCC1	CYP2C9 inhib 75
CCOC(=O)C1CCN(C(=O)CCCCn2c(=O)[nH]c3ccccc3c2=O)CC1	none (no result: CYP2C9 inhib, CYP2C9 activ, CYP2C19 inh, CYP2C19 act)
COC(Cc1nnc(SC)n1-c1ccccc1)OC	none
COc1cccc(/C=N\NC(=O)c2sc(N)nc2C)c1OC	none
COc1ccc(S(=O)(=O)Nc2c3ccccc3nc(=O)n2-c2ccccc2)cc1	none
COc1ccc(CCNC(=O)COC(=O)c2ccc(Br)o2)cc1	CYP2C9 inhib 78
CC(=O)Nc1ccc(S(=O)(=O)NCC(=O)OCC(=O)N2CCc3ccccc32)cc1	CYP2C9 inhib 71.3
COc1ccc(CCN2C(=O)C3C4C=CC(C3C2=O)C2C(=O)N(CCc3ccc(OC)c(OC)c3)C(=O)C42)cc1OC (centres undefined)	none
COc1cc(SC)ccc1C(=O)Nc1ccc2c(c1)CCN2S(C)(=O)=O	none (no result: sEH activator, sEH inh)
Cc1ccc(N(C(=O)CNC(=O)c2ccco2)C(C(=O)NCC2CCCO2)c2ccccc2)cc1 (centres undefined)	CYP2C19 inh 85.1 (no result: sEH activator, sEH inh)
CC(C)=CCCC1=CCC(/C(C)=N/NC(N)=O)CC1 (centres undefined)	none
O=C(Nc1ccc(Br)cc1)c1ccc(N2C(=O)C3CC=C(Cl)CC3C2=O)cc1 (centres undefined)	CYP2C9 inhib 74
Cc1ccc(/C=C/C(=O)N2CC(C)CC(C)C2)o1 (centres undefined)	none
Cn1nnnc1SCC(=O)Nc1ccccc1N1CCCCC1	none (no result: CYP2C9 inhib, CYP2C9 activ, CYP2C19 inh, CYP2C19 act)
CC(=O)Nc1nc(C)c(-c2csc(Nc3ccc(O)cc3)n2)s1	CYP2C9 inhib 76.0
CCOC(=O)C(NC(=O)CC)(N1CCc2ccccc2C1)C(F)(F)F (centres undefined)	CYP2C9 inhib 56
COC(=O)c1c(NC(=O)CSc2nnnn2C)sc(C)c1C	CYP2C9 inhib 66, CYP2C19 inh 65
Cc1cccc(CC(Cc2nc3ccccc3[nH]2)c2nc3ccccc3[nH]2)c1 (centres undefined)	CYP2C9 inhib 88, CYP2C19 inh 93
CC1CCN(S(=O)(=O)c2ccc3c(c2)C(=NO)c2cc(S(=O)(=O)N4CCC(C)CC4)ccc2-3)CC1	none (no result: sEH activator, sEH inh)
CCn1c(SCC(=O)c2ccc(C)cc2)nnc1-c1ccoc1C	CYP2C19 inh 98
CCn1c(SCC(=O)c2ccccc2)nnc1-c1ccoc1C	CYP2C9 inhib 54, CYP2C19 inh 97
Cc1cccc(C(=O)N2CCN(Cc3ccc4c(c3)OCO4)CC2)c1	CYP2C19 inh 92
CCOC(=O)CSc1nnc(-c2nnc(SCC(=O)OCC)n2CC)n1CC	none
CS(=O)(=O)NCCSCc1ccco1	none
CC(Sc1ccccn1)C(=O)Nc1ccccc1 (centres undefined)	CYP2C19 inh 81
CC1CCCCC1NC(=O)CSc1nnnn1-c1ccccc1 (centres undefined)	CYP2C19 inh 89
COc1ccc(S(=O)(=O)N[C@@H](Cc2ccc(Cl)cc2)C(=O)N2CC[C@@]3(O)CCCC[C@H]3C2)cc1	none
O=C(NCc1ccco1)C1CC(c2c(Cl)cccc2Cl)=NO1 (centres undefined)	CYP2C9 activ 2.3
CCOc1ccc(CCNC(=O)c2cc3sccc3n2CC)cc1OCC	CYP2C19 inh 51

Assay outcomes as filed in PubChem BioAssay.
